Reference: PubChem BioAssay (NCATS)
Values joined by “and” are separate entries in the source; they are usually repeats but may differ in a detail not shown here. Equal values may be shown once. Inconclusive results are not listed. Where a call stands in place of a potency, no number is given. More than one record can exist for a structure, and the calls need not agree. Active and inactive are the calls of the source. The call rests on the fitted dose curve; in most records, active means well fitted inhibition curve with a large enough effect; inconclusive means small, poorly fitted or top-dose-only effect, or effect the other way; inactive means flat fitted curve, though single readings scatter.

Test: qHTS for Inhibitors of Plasmodium falciparum (GB4) proliferation (AID 504315); further: nearly all actives have a fitted effect of over 50% in size
Conditions: P. falciparum GB4 in erythrocytes, SYBR Green DNA, 72 h; series mostly up to 6.7 µM
Source text: Plasmodium falciparum is a virulent malarial parasite that kills 1-2 million people worldwide each year. Malaria not only inflicts tremendous suffering and morbidity on the human population, but has dramatically influenced the course of civilization with profound sociological and economic implications (Shah, S. 2010). Transmitted by mosquitoes, the sporozoite form of the parasite enters the blood stream to infect hepatocytes, where they become merozoites that infect red blood cells (erythrocytes). Within erythrocytes, merozoites begin a […] cycle of growth and division, after which the parasite is released to infect new red blood cells. Gametocytes, which form within erythrocytes as well, circulate in the bloodstream and are ingested by the mosquito, thereby completing the life cycle (see CDC website). To profile malarial lines for differential chemical responses and to identify inhibitors of malarial growth, an assay that measures P. falciparum growth and replication within erythrocytes was employed. This assay uses a DNA binding fluorescent dye (SYBR Green) to detect parasite DNA following cell lysis. Because mature erythrocytes lack DNA, only Plasmodium-derived DNA is detected. The P. falciparum line cp250, derived from a malarial isolate from Cambodia, (Mu, J., et al. 2010) was added to the panel of lines, Dd2, HB3, 7G8 and GB4 in this study. Laboratory of Assay Development and Screening Technology [ADST] and NIH Chemical Genomics Center [NCGC] Boston University, Chemistry Department, Center for Chemical Methodology and Library Development [CMLD-BU] NIH National Institute of Allergy and Infectious Diseases [NIAID]
ADST Assay Protocol Summary: The 1536-well SYBR Green viability assay was based on the method of Bennett et al (2004) and described previously in 1536-well format (Yuan J., et al. 2009). For screening 3 ul culture medium was dispensed into 1536 well black clear bottom plates (Aurora Biotechnologies) using a Multidrop Combi (Thermo Fisher Scientific Inc.), 23 nL compounds in DMSO were added by a pin transfer (Cleveland, P.H. and Koutz, P.J, 2005) using a pin tool-based delivery system (Kalypsys), and 5 ul of erythrocytes infected with P. falciparum one of five lines (cp250, Dd2, HB3, 7G8 or GB4, 0.3% parasitemia, 2.5% hematocrit final concentration) were added. The plates were incubated at 37C in a humidified incubator in 5% CO2 for 72 h, and 2 ul lysis buffer (20 mM Tris HCl, 10 mM EDTA, 0.16% saponin, 1.6% triton X, 10X SYBR Green I (supplied as 10,000X final concentration by Invitrogen) was added to each well. The plates were mixed for 25 sec with gentle shaking and incubated overnight at room temperature in the dark. The following morning, fluorescence intensity at 485(14) nm excitation and 535(25) nm emission wavelengths was measured on an EnVision (Perkin Elmer) plate reader. Plate reads were normalized relative to the control inhibitor (0.29 uM artemisinin) and vehicle (DMSO) wells present on each plate and then corrected by an algorithm using vehicle-only control plates at the beginning and end of the compound plate stack. References Shah, S. (2010). The Fever: how malaria has ruled humankind for 500,000 years. New York, Sarah Crichton Books. CDC web site, http://www.cdc.gov/malaria/about/biology/index.html Mu, J., Myers, R.A., Jiang, H., Liu, S., Ricklefs, S., Waisberg, M., Chotivanich, K., Wilairatana, P., Krudsood, S., White, N.J., et Plasmodium falciparum genome-wide scans for positive selection, recombination hot spots and resistance to antimalarial drugs Nature Genetics 2010, 42, pp 268-271 Bennett TN, Paguio, M., Gligorijevic, B., Seudieu, C., Kosar, A. D., Davidson, E., and Roepe, P. D. Novel, rapid, and inexpensive cell-based quantification of antimalarial drug efficacy Antimicrobial Agents Chemother. 2004, 48(5): pp 1807-10 Yuan J, Johnson RL, Huang RL, Wichterman J, Jiang HY, Hayton K, Fidock DA, Wellems TE, Inglese J, Austin CP, Su XZ. […]
Potency means the concentration at half of the fitted maximal effect.

SMILES | Potency
C=CCC1(c2ccccc2)Oc2ccccc2-c2nc3cc(Cl)c(Cl)cc3nc21 (stereo not given) | inactive
C=CCOC(=O)N[C@@H](c1cccc(OC)c1)[C@@H](C)C=CCC(=O)O | inactive
COC(=O)C1=C(C)N(Cc2ccccc2)C(=NCc2ccc(OC)cc2)NC1c1ccccc1 (stereo not given) | inactive
CC(CCC(=O)OC[C@H]1O[C@H](C#Cc2ccccc2)C=C[C@H]1Oc1ccc(C)cc1)=NOC[C@@H](O)[C@H]1O[C@@H]2OC(C)(C)O[C@H]2[C@@H]1O | inactive
Cc1ccc2[nH]c3nc(CCCn4ccnc4-c4ccccc4)nnc3c2c1 | inactive
CCN1C(=O)[C@@H]2[C@H]3[C@H](O)[C@H](O)CC(=NOC[C@@H](O)[C@H]4O[C@@H]5OC(C)(C)O[C@H]5[C@@H]4O)[C@@H]3CC[C@H]2C1=O | inactive
C=CCN=C1N[C@@H](c2ccccc2)[C@H](C(=O)OC)[C@@H](C)N1CC | inactive
CC(CCC(=O)OC[C@H]1O[C@H](C#Cc2ccccc2)C=C[C@H]1Oc1ccc(C)cc1)=NO[C@@H](C)CN1CCCCc2nc(C)c(C)cc21 | inactive
COCC=CC1=CC2=CC(=O)C(C)(OC(=O)c3cnc4ccccc4n3)C(=O)C2=CN1CCc1c[nH]c2ccccc12 (stereo not given) | inactive
CCN1C(=O)[C@@H]2[C@H]3[C@H](O)[C@H](O)CC(=NOC[C@@H](C)[C@H](OCc4ccccc4)C(C)C)[C@@H]3CC[C@H]2C1=O | inactive
C=CCN1C(=O)CC[C@@]23C1=NC(C(=O)OC)=C(C(=O)OC)[C@@H]2N(CC=C)c1ccccc13 | inactive
C[C@@H]1NC(=O)[C@@H](C)COC(=O)[C@H](C)NC(=O)[C@@H](C)COC1=O | inactive
CCOC(=O)CN1C(=O)[C@@]2(C[C@@H](C)C[C@@H](C)O2)c2ccccc21 | inactive
COC(=O)C1=C(C)[C@H](O)[C@@H](C)[C@](C)(c2cc(OC)c(C)c(OC)c2COc2ccccc2)O1 | 2.13 µM (active) and inactive
CCN1C(=NCc2cccc(Cl)c2)N[C@@H](CCc2ccccc2)[C@H](C(=O)OC)[C@H]1C | inactive
COCC=CC1=CC2=CC(=O)C(C)(OC(=O)c3cnc4ccccc4n3)C(=O)C2=CN1Cc1ccc(OC)cc1 (stereo not given) | inactive
COC1=C[C@H](C(=O)NC2CCN(Cc3ccccc3)CC2)[C@@]2(C)Cc3ccccc3[C@@H]2CC1=O | inactive
CC(=O)OC[C@H]1O[C@H](C#Cc2ccccc2)C=C[C@H]1O | inactive
CCCCCCCC=CC1=CC2(C)CC1(C)C(CCCCCCC)CC2=O (stereo not given) | inactive
O=P1(O)Oc2c(-c3ccccc3)cc3ccccc3c2-c2c(c(-c3ccccc3)cc3ccccc23)O1 | inactive

SMILES | Potency
COCCN1C(=O)N[C@@H](c2cccc(C(F)(F)F)c2)[C@H](C(C)=O)[C@H]1C | inactive
C#CCN1C(=O)CC[C@@]23C1=NC(C(=O)OC)=C(C(=O)OC)[C@@H]2N(C)c1ccccc13 | inactive
CC(C)CON=C1C[C@@H](O)[C@@H](O)[C@@H]2[C@H]3C(=O)N(C[C@@H]4CCCO4)C(=O)[C@@H]3CC[C@H]12 | inactive
C[C@@H]1C=CCCO[C@]12C(=O)Nc1ccc(O)cc12 | inactive
COC(=O)CCCC1=CC2=C(c3ccccc3)C(=O)C(C)(OC(=O)C3CCCC3)C(=O)C2=CN1c1ccccc1 (stereo not given) | inactive
CC(C)OC(=O)[C@H](C)NC(=O)N1CCc2nc(-c3ccccc3)c3c(c2C1)CO[C@@H](C)C3 | inactive
CC(C)=CCCC(C)=CCN1C(=O)[C@]2(O[C@H](COc3ccccc3)CC3=CCCC32)c2c(Br)cccc21 (stereo not given in full) | 1.51 µM (active)
CC1=C[C@@H](C)O[C@@]2(C1)C(=O)Nc1cccc(Br)c12 | inactive
COC(=O)C1=C(C)N(Cc2ccccc2)C(=O)NC1c1cccc(F)c1 (stereo not given) | inactive
Cn1c(-c2ccccc2)c(O)c(=O)c2ccccc21 | inactive
COc1ccc([C@]23Cc4cc(OC)c(OC)cc4[C@H](O2)C2=C(CC4(CCCCC4)OC2=O)O3)cc1 | inactive
CC(C)(C)OC(=O)NCCCC1=CC2=CC(=O)C(C)(O)C(=O)C2=CO1 (stereo not given) | inactive
COC(=O)CC=C[C@H](C)[C@@H](NC(=O)C(F)(F)F)c1ccccc1Br | inactive
CC(C)C(=O)N[C@H]1CCCN1C(=O)C=Cc1ccccc1 | inactive
COC(=O)CC=C[C@@H](C)[C@H](OC)c1ccccc1Br | inactive and 1.51 µM (active)
COC(=O)C1=C(C(=O)OC)[C@@H]2N(C)c3ccccc3[C@@]23CCC(=O)N(Cc2cc(OC)c(OC)c(OC)c2)C3=N1 | inactive
CCN(CC)CCCN=C1NC(c2ccccc2)C(C(=O)OC)=C(C)N1CC (stereo not given) | inactive
COC(=O)[C@@H]1CC[C@H](C)[C@@H](c2ccc(C)cc2)N1C(=O)c1ccc(C=NO[C@@H](C)c2cn([C@H](CO)Cc3ccccc3)nn2)cc1 | inactive
N#CCCN(CC#Cc1ccccc1)OCc1ccccc1 | inactive
CC=C[C@@H]1Oc2ccc(OC)cc2N2C(=O)[C@H](C)[C@@H](OCOC)[C@H]12 | inactive
